Results reported in PubChem BioAssay (EPA / NIEHS).
Inconclusive results are not listed. The source made the active and inactive calls. Rule for the calls, unless noted: active = hit-call score of the fitted dose curve at least 0.9, where 1 is the maximum; inactive = score below 0.9.

Key:
[1] = ATG_PBREM_CIS: Attagene CIS-FACTORIAL HepG2 Assay for human Phenobarbital-responsive Enhancer Module (PBREM) (AID 2282955); settings: HepG2 PBREM cis-reporter, Attagene multiplexed transcription; actives raise or lower the signal
How it was run: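 HepG2 cells transiently transfected with multiple cis-regulated reporter transcription units; endogenous factor activity at the PBREM element measured as reporter mRNA 24 h after dosing, via RT-PCR and capillary electrophoresis of fluorescent fragments; bidirectional fitting versus DMSO.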

[2] = molecular target: Paired box protein Pax-6 (Homo sapiens) (UniProt P26367); assay: ATG_Pax6_CIS: Attagene CIS-FACTORIAL HepG2 Assay for human Paired Box 6 (PAX6) (AID 2282956); settings: HepG2 CIS-FACTORIAL PAX6 reporter transcription, RNA readout; actives raise or lower the signal
Sequence of Paired box protein Pax-6 (Homo sapiens) (P26367 whole entry, looked up): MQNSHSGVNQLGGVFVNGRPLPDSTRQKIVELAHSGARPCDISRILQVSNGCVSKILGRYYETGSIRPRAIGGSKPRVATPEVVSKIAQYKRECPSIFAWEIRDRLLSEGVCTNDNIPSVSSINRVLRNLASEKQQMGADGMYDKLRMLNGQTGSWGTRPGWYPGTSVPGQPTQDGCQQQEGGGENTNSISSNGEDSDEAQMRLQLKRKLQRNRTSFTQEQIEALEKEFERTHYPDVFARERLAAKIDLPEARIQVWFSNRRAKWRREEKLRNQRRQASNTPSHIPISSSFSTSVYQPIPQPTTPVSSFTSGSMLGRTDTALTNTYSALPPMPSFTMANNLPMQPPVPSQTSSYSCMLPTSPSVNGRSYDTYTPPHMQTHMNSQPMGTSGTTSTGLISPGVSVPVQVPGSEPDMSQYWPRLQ
How it was run: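 Multiplexed cis-reporter HepG2 system; 24 h treatment; reporter mRNA read by RT-PCR/CE fluorescence; bidirectional fit vs DMSO.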

[3] = ATG_PPRE_CIS: Attagene CIS-FACTORIAL HepG2 Assay for human Peroxisome Proliferator-activated Response Element (PPRE) (AID 2282958); settings: HepG2 PPRE cis-element reporter, Attagene transcription factor profiling; actives raise or lower the signal
How it was run: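 HepG2 cells transiently transfected with multiplexed cis-element reporter units measure endogenous transcription factor activity. After 24 h compound exposure, reporter mRNA is quantified by RT-PCR, 6-FAM labeling, HpaI digestion and capillary electrophoresis; bidirectional fits are made against DMSO baseline.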

[4] = ATG_RORE_CIS: Attagene CIS-FACTORIAL HepG2 Assay for human RAR-related Orphan Receptor Element (RORE) (AID 2282959); settings: HepG2 Attagene cis-factorial RORE reporter, mRNA; actives raise or lower the signal
How it was run: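 HepG2 cells transiently transfected with multiple cis-element reporter transcription units, exposed to chemical for 24 h. Reporter mRNA quantified by RT-PCR, 6-FAM primer-extension labeling, HpaI digestion and capillary electrophoresis; bidirectional fit versus DMSO baseline.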

[5] = ATG_Sox_CIS: Attagene CIS-FACTORIAL HepG2 Assay for human SRY-box transcription factor (SOX) (AID 2282960); settings: HepG2 Attagene cis-factorial SOX reporter, mRNA; actives raise or lower the signal
How it was run: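 HepG2 cells transiently transfected with cis-element-driven multiple reporter transcription units, dosed 24 h; reporter mRNA measured by RT-PCR, FAM labelling, HpaI digestion and capillary electrophoresis. Bidirectional fit versus DMSO baseline.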

[6] = molecular target: Transcription factor Sp1 (Homo sapiens) (UniProt P08047); assay: ATG_Sp1_CIS: Attagene CIS-FACTORIAL HepG2 Assay for human Specificity Protein 1 (Sp1) (AID 2282961); settings: HepG2 Sp1 cis-reporter transcription, actives raise or lower the signal
Sequence of Transcription factor Sp1 (Homo sapiens) (P08047 whole entry, looked up): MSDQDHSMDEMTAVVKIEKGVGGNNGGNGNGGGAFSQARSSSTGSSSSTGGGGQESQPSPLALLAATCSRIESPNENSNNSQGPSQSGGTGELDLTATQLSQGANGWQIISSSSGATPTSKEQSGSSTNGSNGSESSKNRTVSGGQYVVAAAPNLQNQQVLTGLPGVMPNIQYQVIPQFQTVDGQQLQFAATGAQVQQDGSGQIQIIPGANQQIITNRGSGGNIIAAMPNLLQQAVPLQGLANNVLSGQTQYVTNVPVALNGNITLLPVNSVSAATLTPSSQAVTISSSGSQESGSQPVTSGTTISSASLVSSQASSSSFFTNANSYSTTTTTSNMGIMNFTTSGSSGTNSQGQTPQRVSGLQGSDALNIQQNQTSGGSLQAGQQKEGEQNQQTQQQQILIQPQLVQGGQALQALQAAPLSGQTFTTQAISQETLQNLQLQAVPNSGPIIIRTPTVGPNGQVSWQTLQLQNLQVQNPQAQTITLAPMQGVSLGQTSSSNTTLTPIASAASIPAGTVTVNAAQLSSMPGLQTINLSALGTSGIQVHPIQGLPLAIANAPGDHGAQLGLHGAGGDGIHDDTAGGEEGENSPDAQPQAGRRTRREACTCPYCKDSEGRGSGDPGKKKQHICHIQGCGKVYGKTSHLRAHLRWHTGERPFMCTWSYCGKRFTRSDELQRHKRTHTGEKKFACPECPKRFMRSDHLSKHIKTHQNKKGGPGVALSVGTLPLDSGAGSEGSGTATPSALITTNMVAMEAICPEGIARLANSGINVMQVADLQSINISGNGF
How it was run: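 HepG2 cells transiently transfected with multiple reporter transcription units driven by cis-regulatory elements; Sp1-responsive reporter mRNA measured 24 h after dosing by RT-PCR and capillary electrophoresis fluorescence, fitted bidirectionally against DMSO baseline.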

[7] = molecular target: Signal transducer and activator of transcription 3 (Homo sapiens) (UniProt P40763); assay: ATG_STAT3_CIS: Attagene CIS-FACTORIAL HepG2 Assay for human Signal Transducer and Activator of Transcription 3 (STAT3) (AID 2282963); settings: HepG2, Attagene cis-factorial STAT3 reporter transcription; actives raise or lower the signal
Sequence of Signal transducer and activator of transcription 3 (Homo sapiens) (P40763 whole entry, looked up): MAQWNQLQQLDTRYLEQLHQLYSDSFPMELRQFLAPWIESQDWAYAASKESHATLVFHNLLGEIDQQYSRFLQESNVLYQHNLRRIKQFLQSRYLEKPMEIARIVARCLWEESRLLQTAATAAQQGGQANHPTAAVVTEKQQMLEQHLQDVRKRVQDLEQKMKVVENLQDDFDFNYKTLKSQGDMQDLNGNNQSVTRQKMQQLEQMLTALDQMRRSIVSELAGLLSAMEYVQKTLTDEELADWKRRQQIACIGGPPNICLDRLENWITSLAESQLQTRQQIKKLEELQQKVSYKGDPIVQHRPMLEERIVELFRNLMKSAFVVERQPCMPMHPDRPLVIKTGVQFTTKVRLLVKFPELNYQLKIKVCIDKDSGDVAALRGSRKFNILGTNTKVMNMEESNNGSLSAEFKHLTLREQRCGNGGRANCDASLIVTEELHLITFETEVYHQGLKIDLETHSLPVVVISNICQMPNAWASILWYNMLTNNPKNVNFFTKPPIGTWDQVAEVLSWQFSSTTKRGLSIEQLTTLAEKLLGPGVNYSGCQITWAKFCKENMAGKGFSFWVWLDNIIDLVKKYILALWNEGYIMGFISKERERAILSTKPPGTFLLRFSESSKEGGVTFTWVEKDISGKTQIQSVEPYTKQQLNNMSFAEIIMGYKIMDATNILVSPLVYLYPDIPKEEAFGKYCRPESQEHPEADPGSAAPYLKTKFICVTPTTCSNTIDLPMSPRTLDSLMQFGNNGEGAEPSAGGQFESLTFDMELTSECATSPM
How it was run: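 Endogenous STAT3-responsive cis-element activity was read in transiently transfected HepG2 cells after 24 h treatment. Reporter transcripts were quantified via RT-PCR and capillary electrophoresis, with DMSO as negative control and bidirectional curve fitting.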

[8] = ATG_TA_CIS: Attagene CIS-FACTORIAL HepG2 Assay for human TA Basal Promoter (AID 2282964); settings: HepG2 Attagene CIS-factorial TA basal promoter reporter; actives raise or lower the signal
How it was run: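 Background-control readout: TA basal promoter reporter mRNA, fitted in both directions relative to DMSO. Measured by RT-PCR and capillary electrophoresis 24 hours after treating HepG2 human liver cells transiently carrying multiplexed cis-regulated reporter constructs.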

[9] = ATG_TCF_b_cat_CIS: Attagene CIS-FACTORIAL HepG2 Assay for human T-Cell-Factor with beta-catenin (TCF/b-cat) (AID 2282965); settings: HepG2 TCF/beta-catenin cis-reporter transcription, actives raise or lower the signal
How it was run: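 Measured: reporter mRNA in HepG2 transiently transfected with cis-promoter reporter units, 24 h after chemical addition. Fitting was bidirectional, DMSO as negative control.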

[10] = ATG_TAL_CIS: Attagene CIS-FACTORIAL HepG2 Assay for human TAL Basal Promoter (AID 2282966); settings: HepG2 Attagene cis-factorial TAL promoter reporter; actives raise or lower the signal;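 note: background control endpoint measuring basal TAL promoter reporter mRNA not a specific factor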
How it was run: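 HepG2 cells transiently transfected with multiplexed cis-promoter reporter units, dosed 24 h. Reporter mRNA quantified by RT-PCR, 6-FAM labelling, HpaI digestion and capillary electrophoresis; TAL basal promoter serves as background control, fitted bidirectionally versus DMSO.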

[11] = ATG_TGFb_CIS: Attagene CIS-FACTORIAL HepG2 Assay for human Transforming Growth Factor (TGF) (AID 2282967); settings: HepG2 Attagene CIS TGFb reporter, mRNA transcription; actives raise or lower the signal
How it was run: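 Endogenous TGFB1-linked transcription factor activity read as reporter mRNA via RT-PCR and capillary electrophoresis, 24 h after dosing transiently transfected HepG2 cells. Gain or loss of signal fitted relative to DMSO.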

[12] = ATG_VDRE_CIS: Attagene CIS-FACTORIAL HepG2 Assay for human Vitamin D Receptor Element (VDRE) (AID 2282968); settings: HepG2 VDRE cis-reporter transcription, actives raise or lower the signal
How it was run: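 Reporter mRNA induction, quantified by capillary electrophoresis of fluorescently labelled RT-PCR products, was read 24 h after dosing HepG2 cells carrying transiently transfected cis-regulated reporter units; gain or loss relative to DMSO.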

[13] = molecular target: Nuclear receptor subfamily 1 group I member 3 (Homo sapiens) (UniProt Q14994); assay: ATG_CAR_TRANS: Attagene TRANS-FACTORIAL HepG2 Assay for human Constitutive Androstane Receptor (CAR) (AID 2282969; active = hit-call score of the fitted dose curve at least 0.9, where 1 is the maximum;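 note: activators raise reporter mRNA above DMSO so AC50 marks induction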); settings: HepG2 Attagene TRANS-FACTORIAL CAR reporter
Sequence of Nuclear receptor subfamily 1 group I member 3 (Homo sapiens) (Q14994 whole entry, looked up, the tested form may be a part): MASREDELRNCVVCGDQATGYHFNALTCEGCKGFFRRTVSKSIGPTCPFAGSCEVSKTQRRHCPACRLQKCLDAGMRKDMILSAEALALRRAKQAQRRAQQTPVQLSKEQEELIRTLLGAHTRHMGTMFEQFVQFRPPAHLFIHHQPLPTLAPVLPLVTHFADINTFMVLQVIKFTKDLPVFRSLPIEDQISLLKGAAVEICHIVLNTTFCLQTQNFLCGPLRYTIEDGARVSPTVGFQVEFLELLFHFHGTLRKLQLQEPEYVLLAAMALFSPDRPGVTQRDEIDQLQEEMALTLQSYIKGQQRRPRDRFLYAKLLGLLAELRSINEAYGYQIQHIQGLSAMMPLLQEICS
How it was run: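 Readout is reporter mRNA induction, quantified by fluorescent primer extension and capillary electrophoresis after RT-PCR. Cells were HepG2 transiently carrying chimeric NR-Gal4 constructs with GAL4-UAS reporters, treated for 24 h; activity scored upward from DMSO.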

[14] = molecular target: X-box-binding protein 1 (Homo sapiens) (UniProt P17861); assay: ATG_Xbp1_CIS: Attagene CIS-FACTORIAL HepG2 Assay for human X-box Binding Protein 1 (XBP1) (AID 2282972); settings: HepG2 XBP1 cis-element reporter, Attagene multiplex; actives raise or lower the signal
Sequence of X-box-binding protein 1 (Homo sapiens) (P17861 whole entry, looked up, the tested form may be a part): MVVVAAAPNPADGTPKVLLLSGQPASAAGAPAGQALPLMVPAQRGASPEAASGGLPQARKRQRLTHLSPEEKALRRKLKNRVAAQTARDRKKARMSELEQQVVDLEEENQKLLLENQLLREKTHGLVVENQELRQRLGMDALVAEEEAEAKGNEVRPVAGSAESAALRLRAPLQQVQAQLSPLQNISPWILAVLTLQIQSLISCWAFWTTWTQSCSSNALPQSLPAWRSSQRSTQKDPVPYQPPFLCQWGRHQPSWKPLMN
How it was run: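 Fluorescence-labelled cDNA fragments from reporter transcripts, separated by capillary electrophoresis, give the signal. Source: HepG2 cells transfected with promoter-driven reporter units, harvested 24 h post-dose. DMSO served as reference for bidirectional curve fitting.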

[15] = ATG_M_19_TRANS: Attagene TRANS-FACTORIAL HepG2 Assay for M19 Transcription Factor (Internal Marker) (AID 2282974; active = hit-call score of the fitted dose curve at least 0.9, where 1 is the maximum); settings: HepG2 Attagene TRANS-FACTORIAL M19 internal marker reporter
How it was run: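 HepG2 cells transiently transfected with multiple GAL4-UAS reporter transcription units were exposed to chemicals for 24 h. Reporter mRNA was read by RT-PCR, 6-FAM primer extension, HpaI digestion and capillary electrophoresis; gain of signal fitted relative to DMSO.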

[16] = ATG_GAL4_TRANS: Attagene TRANS-FACTORIAL HepG2 Assay for GAL4 (Internal Marker) (AID 2282976; active = hit-call score of the fitted dose curve at least 0.9, where 1 is the maximum); settings: HepG2 Attagene TRANS GAL4 internal marker reporter
How it was run: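 Background-control readout: GAL4-UAS reporter transcript in transiently transfected HepG2 cells after 24 h compound exposure. Measured by RT-PCR, 6-FAM primer extension, HpaI digest and capillary electrophoresis; gain-of-signal fit versus DMSO.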

[17] = ATG_PXRE_CIS: Attagene CIS-FACTORIAL HepG2 Assay for human Pregnane X Receptor Element (PXRE) (AID 2282957); settings: HepG2 Attagene CIS-FACTORIAL PXRE reporter, mRNA; actives raise or lower the signal
How it was run: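 HepG2 cells transiently transfected with cis-element-driven multiplexed reporter units; after 24 h chemical exposure, reporter mRNA measured by RT-PCR, 6-FAM labelling, HpaI digestion and capillary electrophoresis. Bidirectional fitting relative to DMSO.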

[18] = ATG_SREBP_CIS: Attagene CIS-FACTORIAL HepG2 Assay for human Sterol Regulatory Element Binding (SREBP) (AID 2282962); settings: HepG2 Attagene cis-factorial SREBP reporter, mRNA; actives raise or lower the signal
How it was run: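 mRNA induction of transfected cis-promoter reporters in HepG2 cells, 24 h post-dose. Detection: RT-PCR with 6-FAM-labelled products, HpaI digest, capillary electrophoresis. DMSO served as negative control and baseline.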

[19] = molecular target: Estrogen receptor (Homo sapiens) (UniProt P03372); assay: ATG_ERa_TRANS: Attagene TRANS-FACTORIAL HepG2 Assay for human Estrogen Receptor alpha (ERa) (AID 2282970; active = hit-call score of the fitted dose curve at least 0.9, where 1 is the maximum); settings: HepG2 Attagene TRANS ERa GAL4 reporter, mRNA
Sequence of Estrogen receptor (Homo sapiens) (P03372 whole entry, looked up, the tested form may be a part): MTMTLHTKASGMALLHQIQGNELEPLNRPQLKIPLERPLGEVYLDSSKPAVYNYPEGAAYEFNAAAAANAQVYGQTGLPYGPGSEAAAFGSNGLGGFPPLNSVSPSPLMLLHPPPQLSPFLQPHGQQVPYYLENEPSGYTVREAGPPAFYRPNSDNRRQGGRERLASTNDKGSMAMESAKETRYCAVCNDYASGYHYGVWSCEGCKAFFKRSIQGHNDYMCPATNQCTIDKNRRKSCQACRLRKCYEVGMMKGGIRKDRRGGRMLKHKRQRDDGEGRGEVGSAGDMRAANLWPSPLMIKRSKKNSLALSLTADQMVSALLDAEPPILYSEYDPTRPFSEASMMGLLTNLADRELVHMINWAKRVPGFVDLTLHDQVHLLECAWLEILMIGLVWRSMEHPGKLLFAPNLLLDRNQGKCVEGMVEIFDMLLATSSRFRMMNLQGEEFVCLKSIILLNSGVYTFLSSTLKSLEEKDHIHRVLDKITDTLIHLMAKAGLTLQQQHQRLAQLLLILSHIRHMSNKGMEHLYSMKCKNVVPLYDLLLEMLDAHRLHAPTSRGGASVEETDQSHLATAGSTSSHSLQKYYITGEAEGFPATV
How it was run: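 HepG2 cells transiently transfected with multiplexed GAL4-UAS reporter units read out chimeric NR-Gal4 activity. After 24 h compound exposure, reporter mRNA was quantified by RT-PCR, 6-FAM labeling, HpaI digestion and capillary electrophoresis, relative to DMSO.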

[20] = molecular target: Steroid hormone receptor ERR1 (Homo sapiens) (UniProt P11474); assay: ATG_ERRa_TRANS: Attagene TRANS-FACTORIAL HepG2 Assay for human Estrogen-Related Receptor alpha (ERRa) (AID 2282971; active = hit-call score of the fitted dose curve at least 0.9, where 1 is the maximum); settings: HepG2 Attagene TRANS reporter, ERRa transactivation
Sequence of Steroid hormone receptor ERR1 (Homo sapiens) (P11474 whole entry, looked up, the tested form may be a part): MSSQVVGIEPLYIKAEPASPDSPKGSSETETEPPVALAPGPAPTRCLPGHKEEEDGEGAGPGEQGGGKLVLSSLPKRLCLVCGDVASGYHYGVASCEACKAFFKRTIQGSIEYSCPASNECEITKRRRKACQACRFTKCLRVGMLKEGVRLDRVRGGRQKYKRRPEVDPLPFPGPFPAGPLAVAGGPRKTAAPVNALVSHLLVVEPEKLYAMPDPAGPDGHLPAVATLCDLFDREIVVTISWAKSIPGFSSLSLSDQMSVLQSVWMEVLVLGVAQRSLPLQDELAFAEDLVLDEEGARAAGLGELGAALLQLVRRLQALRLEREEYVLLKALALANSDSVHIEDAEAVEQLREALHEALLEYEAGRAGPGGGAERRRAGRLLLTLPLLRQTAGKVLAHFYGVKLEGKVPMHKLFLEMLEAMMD
How it was run: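 HepG2 cells transiently transfected with GAL4-UAS reporter units and chimeric NR-Gal4 constructs; after 24 hour compound incubation, reporter mRNA quantified by RT-PCR, fluorescent labelling and capillary electrophoresis, gain of signal versus DMSO.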

Measured: AC50

CCOC(=O)CC(=O)c1ccccc1
not listed: [17] | [18] | [19] | [20]
inactive: all other assays above

CCCCCCCOC(=O)c1ccc(O)cc1
active: [5] 33.4 µM | [6] 33.4 µM | [19] 8.4 µM | [14] 45.1 µM
not listed: [3] | [4] | [7] | [15] | [20]
inactive: all other assays above

O=C(OCc1ccccc1)c1ccc(O)cc1
inactive: [4] | [6] | [7] | [10] | [11] | [15]
active: [1] 63.7 µM | [2] 144 µM | [5] 100 µM | [18] 72.8 µM | [8] 100 µM | [9] 124 µM | [19] 26.7 µM | [14] 147 µM

O=C(O)c1cc(O)c2ccccc2c1O
active: [8] 60.2 µM | [10] 51.6 µM | [11] 33.4 µM
not listed: [12] | [13] | [15] | [16] | [17]
inactive: all other assays above

CCCSSCCC
not listed: [15] | [17] | [20]
inactive: all other assays above

C=C(C)OC(C)=O
not listed: [3] | [4] | [18]
inactive: all other assays above

CC(C)CCCCCOC(=O)CS
not listed: [3] | [9] | [12] | [15] | [17] | [19] | [20]
inactive: all other assays above

CCCCC(=O)O
not listed: [3] | [17] | [18] | [20]
inactive: all other assays above

CC(CC=O)CC(C)(C)C (centres undefined)
not listed: [4] | [6] | [17] | [20]
inactive: all other assays above
